# Laboratory results published in PubChem BioAssay.
# Activity calls are given as the source filed them. Unless noted, the rule behind the calls is not given here.
# Columns and labels:
# [1] = HepG2 liver cancer cell viability effects, profiling panel, resazurin fluorescence, 24 h, PK04 Diversity Set (AID 1172); settings: higher = more signal
# [2] = basal S. cerevisiae growth modulation, no modifier, primary screen, OD600, strain BY4716, 24 h, basal condition (AID 1173); settings: OD600, 24 h, higher = more signal, called active from +8 up or from −8 down
# [3] = MM1S myeloma cell viability, profiling panel, resazurin fluorescence, basal, 24 h, PK04 Diversity Set (AID 1174); settings: higher = more signal, called active from +8 up or from −8 down;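 note: MM1S multiple myeloma cell line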
# [4] = molecular target: Dihydroorotate dehydrogenase (quinone), mitochondrial (Plasmodium falciparum (isolate 3D7)) (UniProt Q08210); assay: PfDHODH enzyme inhibitors, primary screen, biochemical, C-terminal His tag, absorbance 600 nm (AID 1175); settings: DCIP absorbance 600 nm, higher = more signal, called active from +8 up or from −8 down;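 note: recombinant parasite enzyme with a five histidine tag at its C terminus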
# [5] = P. aeruginosa biofilm formation inhibitors, primary screen, strain PAO1, LB-PBS medium, absorbance 600 nm (AID 1176); settings: P. aeruginosa PAO1 growth/biofilm, A600, 12 h; higher = more signal
# [6] = S. cerevisiae RM11-1a growth modifiers, primary screen, strain RM11-1a, OD600, basal, 24 h (AID 1177); settings: OD600, 24 h, higher = more signal, called active from +8 up or from −8 down;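 note: cultures grown under basal conditions with no added stressor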
# [7] = E. coli acrAB mutant growth effects, primary screen, E. coli filamentation inducers, strain DRC39, OD650, 24 h (AID 1178); settings: higher = more signal, called active from +8 up or from −8 down;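 note: growth measured as culture turbidity by optical density at 650 nm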
# [8] = E. coli acrAB mutant growth effects, primary screen, E. coli filamentation inducers, strain DRC39, OD650, 48 h (AID 1179);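 note: screen aims at cell division blockers that make cells filament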; settings: E. coli DRC39 delta-acrAB growth, higher = more signal, called active from +8 up or from −8 down
# [9] = RPMI8226 myeloma cell viability, profiling panel, resazurin fluorescence, basal, 24 h, PK04 Diversity Set (AID 1180); settings: higher = more signal;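 note: RPMI8826 multiple myeloma cell line at 5000 cells per well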
# [10] = molecular target: E3 ubiquitin-protein ligase XIAP (Homo sapiens) (UniProt P98170); assay: XIAP binders, primary screen, biophysical, small-molecule microarray, fluorescence 635 nm (AID 1181); settings: small-molecule microarray binding, higher = more signal;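 note: score merges 667 nm emission and signal to noise over triplicate slides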
# [11] = system: XIP peptide (Xip251-270) binding; assay: small-molecule binders of XIP peptide, primary screen, biochemical, small-molecule microarray, fluorescence 635/667 nm, 0.1 µg/mL protein (AID 1182); settings: fluorescent protein binding, 635 nm, higher = more signal, called active from +8 up or from −8 down
# XIP peptide (Xip251-270) = assay: small-molecule binders of XIP peptide, primary screen, biochemical, small-molecule microarray, fluorescence 635/667 nm, 0.5 µg/mL protein (AID 1183); settings: small-molecule microarray binding, fluorescence 635 nm; higher = more signal
# [12] = Plasmodium falciparum growth inhibition, primary screen, strain 3D7, DAPI fluorescence, 100 nL (AID 1184);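 note: parasites grown inside human red blood cells in medium with human serum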; settings: P. falciparum 3D7 growth, 3 d, higher = more signal
# [13] = molecular target: Homeobox protein Hox-A13 (Mus musculus) (UniProt Q62424); assay: inhibitors of HoxA13-DNA binding, primary screen, biochemical, fluorescence polarization, labeled oligonucleotide (AID 1185); settings: 15 min, higher = more signal, called active from +8 up or from −8 down
# [14] = inhibitors of hydroxyurea-induced Chk1 phosphorylation, primary screen, imaging, HeLa, phospho-Chk1 antibody, percent positive cells (AID 1186); settings: hydroxyurea-induced phospho-Chk1 immunofluorescence imaging, higher = more signal
# [15] = inhibitors of hydroxyurea-induced Chk1 phosphorylation, primary screen, imaging, HeLa, phospho-Chk1 nuclear intensity (AID 1187); settings: hydroxyurea-induced phospho-Chk1 immunofluorescence imaging, higher = more signal
# Sequence of Dihydroorotate dehydrogenase (quinone), mitochondrial (Plasmodium falciparum (isolate 3D7)) (Q08210 whole entry, looked up): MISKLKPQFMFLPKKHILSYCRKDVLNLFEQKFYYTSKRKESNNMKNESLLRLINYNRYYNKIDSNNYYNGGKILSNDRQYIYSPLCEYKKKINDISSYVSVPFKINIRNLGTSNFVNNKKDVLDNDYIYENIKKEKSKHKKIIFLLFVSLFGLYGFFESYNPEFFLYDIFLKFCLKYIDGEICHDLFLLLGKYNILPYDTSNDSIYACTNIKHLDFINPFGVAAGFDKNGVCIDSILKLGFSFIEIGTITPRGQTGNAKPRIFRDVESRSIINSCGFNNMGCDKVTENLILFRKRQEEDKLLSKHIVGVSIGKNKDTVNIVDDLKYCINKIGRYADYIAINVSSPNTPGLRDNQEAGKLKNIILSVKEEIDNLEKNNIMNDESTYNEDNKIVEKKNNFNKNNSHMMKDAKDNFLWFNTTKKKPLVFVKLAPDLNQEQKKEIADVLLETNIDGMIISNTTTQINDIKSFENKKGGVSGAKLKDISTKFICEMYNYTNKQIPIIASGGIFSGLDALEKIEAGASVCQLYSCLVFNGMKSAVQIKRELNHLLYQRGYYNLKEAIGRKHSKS
# Sequence of Homeobox protein Hox-A13 (Mus musculus) (Q62424 whole entry, looked up): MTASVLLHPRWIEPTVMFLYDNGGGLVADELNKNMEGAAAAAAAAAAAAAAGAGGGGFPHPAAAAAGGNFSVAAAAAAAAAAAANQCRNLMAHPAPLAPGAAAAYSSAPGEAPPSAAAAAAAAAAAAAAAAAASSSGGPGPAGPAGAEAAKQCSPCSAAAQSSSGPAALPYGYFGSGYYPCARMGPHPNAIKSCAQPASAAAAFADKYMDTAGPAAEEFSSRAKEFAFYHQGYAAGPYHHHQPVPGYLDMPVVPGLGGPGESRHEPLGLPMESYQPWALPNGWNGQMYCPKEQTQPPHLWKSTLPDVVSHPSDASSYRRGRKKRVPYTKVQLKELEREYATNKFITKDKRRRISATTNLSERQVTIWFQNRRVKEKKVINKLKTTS
# Sequence of E3 ubiquitin-protein ligase XIAP (Homo sapiens) (P98170 whole entry, looked up): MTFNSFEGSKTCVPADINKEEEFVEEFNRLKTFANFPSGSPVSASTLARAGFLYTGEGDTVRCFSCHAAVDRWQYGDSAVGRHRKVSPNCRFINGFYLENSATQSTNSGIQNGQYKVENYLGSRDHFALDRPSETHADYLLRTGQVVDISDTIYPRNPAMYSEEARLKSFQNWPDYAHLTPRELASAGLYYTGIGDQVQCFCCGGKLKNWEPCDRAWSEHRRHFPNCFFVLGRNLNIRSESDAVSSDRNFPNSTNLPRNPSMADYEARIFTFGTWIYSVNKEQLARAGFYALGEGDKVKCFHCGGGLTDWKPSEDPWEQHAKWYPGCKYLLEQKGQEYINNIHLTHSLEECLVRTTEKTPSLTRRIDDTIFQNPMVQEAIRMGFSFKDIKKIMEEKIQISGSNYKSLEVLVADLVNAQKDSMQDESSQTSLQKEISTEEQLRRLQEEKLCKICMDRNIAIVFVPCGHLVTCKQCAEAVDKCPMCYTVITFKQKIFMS
Structure (SMILES),z-score [1],z-score [2],z-score [3],composite z-score [4],z-score [5],z-score [6],z-score [7],z-score [8],z-score [9],composite z-score [10],composite z-score [11],composite z-score (XIP peptide (Xip251-270)),z-score [12],z-score [13],z-score [14],z-score [15]
CCOC(=O)C[C@H]1[C@H](OC(=O)c2ccc(-c3ccccc3)cc2)[C@@H](NC(=O)c2ccc3ccccc3c2)c2cc(OCCCO)ccc2N1C(=O)c1ccccc1,-0.491,1.31 (inactive),-0.483 (inactive),0.622 (inactive),0.055 (inactive),1.13 (inactive),-0.0319 (inactive),-0.0532 (inactive),-0.221,0.0454,0.377 (inactive),-0.0506,-0.633,-1.35 (inactive),0.0034 (inactive),0.241 (inactive)
CC(C)C[C@@H]1NC(=O)C([C@@H](C)OCc2ccccc2)NC(=O)[C@@]23C(=O)N[C@@H](Cc4ccccc4)C2[C@H](C)[C@@]2(C)O[C@H]2C3/C=C/CC/C=C/CNC1=O (stereo not given in full),0.536,-1.78 (inactive),-0.0218 (inactive),-0.485 (inactive),0.261 (inactive),-0.435 (inactive),1.64 (inactive),0.212 (inactive),-0.417,-0.144,-0.0755 (inactive),0.677,-3.08,-6.51 (inactive),-0.799 (inactive),-0.574 (inactive)
Cc1ccc(S[C@]2(C(=O)NCCN3CCOCC3)CC(=O)N(C3CCCCC3)[C@@H]2c2ccc(CO)cc2I)cc1,1.5,-0.0113 (inactive),0.482 (inactive),0.88 (inactive),-0.447 (inactive),1.27 (inactive),0.464 (inactive),0.677 (inactive),-1.29,-0.302,0.825 (inactive),0.657,-1.92,-5.68 (inactive),0.134 (inactive),0.114 (inactive)
C=CC[C@]1(C(=O)N(C)C)COC(c2ccc(OCCCO)cc2)=N1,0.0446,-2.54 (inactive),0.41 (inactive),-0.261 (inactive),1.21 (inactive),0.919 (inactive),0.386 (inactive),-2.8 (inactive),0.764,0.202,0.113 (inactive),0.907,-1.7,-2.35 (inactive),-0.491 (inactive),-0.146 (inactive)
COc1ccc([Si](C)(C)[C@H]2[C@H](CCn3cc([C@H](O)c4ccccc4)nn3)O[C@@]3(C(=O)N(C)c4c(Br)cc(C)cc43)[C@@H]2C)cc1,-2.69,-0.691 (inactive),-3.29 (inactive),1.19 (inactive),1.03 (inactive),1.01 (inactive),0.566 (inactive),0.132 (inactive),-5.5,0.0512,0.424 (inactive),0.586,-2.41,-2.54 (inactive),-0.66 (inactive),-0.0953 (inactive)
NCCCC[C@@H]1NC(=O)[C@H]2C[C@@H](C(=O)NCc3ccc(F)cc3)[C@@H](c3ccc(O)cc3)N2C1=O,0.175,1.15 (inactive),0.247 (inactive),-0.17 (inactive),0.174 (inactive),1.02 (inactive),0.207 (inactive),-0.277 (inactive),0.191,0.226,2.07 (inactive),0.563,0.338,-4.42 (inactive),-0.52 (inactive),-0.367 (inactive)
COC(=O)[C@@]1(Cc2ccc(F)cc2)[C@H]2c3cc(C(=O)N(C)C)n(CCn4cc([N+](=O)[O-])nc4C)c3C[C@H]2CN1C(=O)c1ccccc1,-1.02,1.94 (inactive),-1.05 (inactive),-0.165 (inactive),0.122 (inactive),0.502 (inactive),-0.984 (inactive),-0.566 (inactive),-0.801,0.267,0.128 (inactive),0.5,0.653,-2.06 (inactive),0.581 (inactive),0.197 (inactive)
C#CCN=C(N)N,-0.0276,-0.639 (inactive),0.111 (inactive),-0.377 (inactive),0.845 (inactive),-0.491 (inactive),-0.383 (inactive),-0.079 (inactive),0.0428,0.155,0.189 (inactive),0.391,-0.624,-0.327 (inactive),-0.351 (inactive),-0.447 (inactive)
CC[C@H](C)C(=O)O[C@H]1CC[C@]2(C)C3=C(CCC2C1(C)C)[C@]1(C)CC[C@H]([C@H](C)CCCC(C)C)[C@@]1(C)CC3 (stereo not given in full),1.06,0.31 (inactive),0.0978 (inactive),0.454 (inactive),-0.283 (inactive),0.295 (inactive),2.06 (inactive),1.47 (inactive),1.09,-0.304,0.146 (inactive),-0.273,0.231,-1.34 (inactive),-0.719 (inactive),-0.829 (inactive)
CO[C@H]1O[C@H](CO)[C@@H](OC(=O)Nc2ccccc2)[C@@H]2OC(=O)[C@H](Cc3ccccc3)C/C=C/C[C@@H](Cc3ccccc3)C(=O)O[C@@H]12,-1.41,0.411 (inactive),-3.52 (inactive),-1.69 (inactive),0.385 (inactive),0.887 (inactive),1.04 (inactive),1.99 (inactive),-2.26,0.288,1.5 (inactive),0.539,-1.42,-2.64 (inactive),-0.62 (inactive),-0.628 (inactive)
